Assay results as given in PubChem BioAssay (NCI).
Several values for one entry are separate records, joined by “and”; a condition that tells them apart may be missing. Equal values may be shown once. The panel holds about 83,000 compounds, 20% with a hit somewhere; the sample as a whole holds those more often.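 Single-concentration screen, 48 h exposure, 96-well plates. Endpoint: percent growth. Below 10 = active.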 Activity calls are given as the source filed them.

Legend:
Assay in all cases: NCI-60 one-dose screen, 48 h (100 = growth as untreated, 0 = no growth, -100 = all killed)
Conditions in all cases: 10 µM unless noted
NCI/ADR-RES ovarian = tested on: NCI/ADR-RES ovarian
T-47D breast = tested on: T-47D breast
BT-549 breast = tested on: BT-549 breast
MDA-MB-435 melanoma = tested on: MDA-MB-435 melanoma
SW-620 colon = tested on: SW-620 colon
HCT-116 colon = tested on: HCT-116 colon
HCC-2998 colon = tested on: HCC-2998 colon
KM12 colon = tested on: KM12 colon
MCF7 breast = tested on: MCF7 breast

Measured: growth

CCCC(C)SP(=S)(SC(C)CCC)SC(C)CCC (stereo not given)
inactive: NCI/ADR-RES ovarian 99.9% | T-47D breast 100% | BT-549 breast 99.8% | MDA-MB-435 melanoma 97.3% | SW-620 colon 91.7% | HCT-116 colon 101% | HCC-2998 colon 91.5% | KM12 colon 97.3%

CC[C@H](CC[C@@H](C)[C@H]1CC[C@H]2[C@@H]3CC[C@H]4C[C@]5(CC[C@]4(C)[C@H]3CC[C@]12C)OO[C@](C)(C(F)(F)F)O5)C(C)C
inactive: NCI/ADR-RES ovarian 98% | T-47D breast 87.9% | BT-549 breast 82.2% | MDA-MB-435 melanoma 96.9% | SW-620 colon 92.4% | HCT-116 colon 98.3% | HCC-2998 colon 104% | KM12 colon 91.4%

COc1cc2c(c(OC)c1OC)-c1ccc(O)cc1[C@@H](NC(C)=O)CC2
15.1% (inactive) and 6.46% (active): MCF7 breast
inactive: T-47D breast 56.4% and 64% | SW-620 colon 21.9% and 20.7%
active: BT-549 breast 8.27% | HCT-116 colon 6.62% and 4.98% | KM12 colon -17.3% and -32.3%
11.1% (inactive) and -2.64% (active): NCI/ADR-RES ovarian
11.5% (inactive) and 8.19% (active): HCC-2998 colon

CC[C@H](C)[C@H](NC(=O)c1ncccn1)C(=O)N(C)[C@H](C[C@@H](OC(C)=O)c1nc(C(=O)N[C@@H](Cc2ccccc2)C[C@H](C)C(=O)OC)cs1)C(C)C
inactive: NCI/ADR-RES ovarian 70.6% | T-47D breast 52.6% | SW-620 colon 25.8% | MCF7 breast 18.9% | HCC-2998 colon 60.9% | KM12 colon 16.1%
active: BT-549 breast 5.49% | HCT-116 colon 2.48%

C[C@]12CCC(=O)C[C@@H]1CC[C@@H]1[C@@H]2CC[C@]2(C)[C@@H](OC(=O)N(CCCl)N=O)CC[C@@H]12
inactive: NCI/ADR-RES ovarian 25% | T-47D breast 34% | BT-549 breast 32.9% | SW-620 colon 31.7% | MCF7 breast 47.7% | HCT-116 colon 25.9% | HCC-2998 colon 44.6%
active: KM12 colon 3.72%

O=S(=O)(F)c1cccc(Cl)c1C[P+](c1ccccc1)(c1ccccc1)c1ccccc1
inactive: NCI/ADR-RES ovarian 109% | T-47D breast 91.9% | BT-549 breast 106% | MDA-MB-435 melanoma 84.4% | SW-620 colon 100% | HCT-116 colon 92.4% | HCC-2998 colon 99.4% | KM12 colon 102%

NC(=O)Oc1cc(OC(N)=O)cc(N(CCCl)CCCl)c1
inactive: NCI/ADR-RES ovarian 54.9% | T-47D breast 53.6% | BT-549 breast 68.2% | MDA-MB-435 melanoma 65.2% | SW-620 colon 60.8% | HCT-116 colon 61.9% | HCC-2998 colon 103% | KM12 colon 82.3%

Clc1ccc(COC(Cn2ccnc2)c2ccc(Cl)cc2Cl)c(Cl)c1 (stereo not given)
21.7% (inactive) and -21.9% (active): NCI/ADR-RES ovarian
inactive: T-47D breast 46.4% and 36.5% | BT-549 breast 51.8% and 40.9% | SW-620 colon 58.3% and 62.2% | MCF7 breast 39.3% and 35% | HCT-116 colon 14.6% and 16.1% | HCC-2998 colon 47.4% | KM12 colon 40.2% and 43.2%

C[C@]12CC[C@@H](OC(=O)N(CCCl)N=O)C[C@@H]1CC[C@@H]1[C@@H]2CC[C@]2(C)C(=O)CC[C@@H]12
inactive: NCI/ADR-RES ovarian 42.9% | T-47D breast 33.8% | BT-549 breast 76.8% | SW-620 colon 52.9% | MCF7 breast 29.9% | HCT-116 colon 47.5% | HCC-2998 colon 53.6% | KM12 colon 24.5%

CNC(=O)O/N=C(\SC)C(=O)N(C)C
inactive: NCI/ADR-RES ovarian 96.4% | T-47D breast 97.1% | BT-549 breast 101% | SW-620 colon 106% | MCF7 breast 103% | HCT-116 colon 105% | HCC-2998 colon 77.4% | KM12 colon 102%

CC1=C([Te]c2ccccc2)C(=O)c2ccccc2C1=O
active: NCI/ADR-RES ovarian -23.1% | T-47D breast -51.9% | BT-549 breast -30.7% | MDA-MB-435 melanoma -3.36% | SW-620 colon -88.2% | HCT-116 colon -40.5% | HCC-2998 colon -66.4% | KM12 colon -60.7%

COc1ccc(O)c2c(=O)c3c(OC)cc4c(c3oc12)[C@@H]1C=CO[C@@H]1O4
active: T-47D breast 5.73% | HCC-2998 colon -51.7%
inactive: NCI/ADR-RES ovarian 41.6% | BT-549 breast 17.8% | MDA-MB-435 melanoma 37.3% | SW-620 colon 64.6% | HCT-116 colon 52.2% | KM12 colon 12.5%

CC[C@H](C)[C@H](NC(=O)[C@H]1CCCCN1C)C(=O)N(C)[C@H](CCc1nc(C(=O)N[C@@H](Cc2ccccc2)C[C@H](C)C(=O)O)cs1)C(C)C
active: BT-549 breast -3.33% | HCT-116 colon 2.59% | KM12 colon 9.24%
inactive: NCI/ADR-RES ovarian 73.3% | T-47D breast 52.6% | SW-620 colon 27.6% | MCF7 breast 14.2% | HCC-2998 colon 21.5%

N#CCc1ccc(CC#N)cc1
inactive: NCI/ADR-RES ovarian 110% | T-47D breast 87.5% | BT-549 breast 95.9% | MDA-MB-435 melanoma 102% | SW-620 colon 96.7% | HCT-116 colon 98.6% | HCC-2998 colon 108% | KM12 colon 102%

CSc1cc(/C=C(\C)[C@@H]2C[C@@H]3O[C@]3(C)CCC[C@H](C)[C@H](O)[C@@H](C)C(=O)C(C)(C)[C@@H](O)CC(=O)O2)n(CCNC(=O)OC(C)(C)C)n1
inactive: NCI/ADR-RES ovarian 40.4% | T-47D breast 66.2% | BT-549 breast 71.4% | SW-620 colon 31.3% | MCF7 breast 33.3% | HCT-116 colon 26.7% | HCC-2998 colon 54.7% | KM12 colon 23.1%

ClCc1ccc(Cl)c(Cl)c1
inactive: NCI/ADR-RES ovarian 106% | T-47D breast 106% | BT-549 breast 104% | MDA-MB-435 melanoma 106% | SW-620 colon 97% | HCT-116 colon 96.1% | HCC-2998 colon 103% | KM12 colon 104%

C#Cc1cccc(Nc2nc(Cl)nc3cc(NC(=O)CF)ccc23)c1
inactive: NCI/ADR-RES ovarian 53.9% | T-47D breast 79.5% | BT-549 breast 72.2% | SW-620 colon 35.4% | HCT-116 colon 42.4% | HCC-2998 colon 78.2% | KM12 colon 40.1%
active: MDA-MB-435 melanoma -19.1%

Nc1cccnc1
inactive: NCI/ADR-RES ovarian 104% | T-47D breast 106% | BT-549 breast 110% | MDA-MB-435 melanoma 122% | SW-620 colon 105% | HCT-116 colon 104% | HCC-2998 colon 101% | KM12 colon 112%

O=Cc1cn(Cc2ccccc2)c2ccccc12
inactive: NCI/ADR-RES ovarian 82.1% | T-47D breast 41.4% | BT-549 breast 95.1% | SW-620 colon 92.4% | MCF7 breast 84.8% | HCT-116 colon 68.4% | HCC-2998 colon 33.5% | KM12 colon 101%

C[N+]1(C)CCCC1c1cccnc1 (stereo not given)
inactive: NCI/ADR-RES ovarian 111% | T-47D breast 96.5% | BT-549 breast 85.3% | SW-620 colon 100% | MCF7 breast 90.9% | HCT-116 colon 92.5% | HCC-2998 colon 91.2% | KM12 colon 103%

CCOC(=O)c1cncn1C(C)c1ccccc1 (stereo not given)
inactive: NCI/ADR-RES ovarian 109% | T-47D breast 105% | BT-549 breast 100% | MDA-MB-435 melanoma 108% | SW-620 colon 115% | HCT-116 colon 106% | HCC-2998 colon 118% | KM12 colon 104%

COc1cc(/C=C\[N+](=O)[O-])ccc1OCc1ccccc1
active: HCT-116 colon 1% | HCC-2998 colon -70.4%
inactive: NCI/ADR-RES ovarian 69.2% | T-47D breast 49% | BT-549 breast 37.2% | MDA-MB-435 melanoma 20% | SW-620 colon 47.4% | KM12 colon 23.6%

CCCC[C@H]1C(=O)O[C@H](C)[C@H](NC(=O)c2cccc(NC=O)c2O)C(=O)O[C@@H](C)[C@@H]1OC(=O)CC(C)C
active: NCI/ADR-RES ovarian 1.1%
inactive: T-47D breast 27.9% | BT-549 breast 140% | SW-620 colon 59% | MCF7 breast 38.3% | HCT-116 colon 20.8% | HCC-2998 colon 56.6% | KM12 colon 41.9%

O=C=Nc1ccc(Br)cc1
inactive: NCI/ADR-RES ovarian 107% | T-47D breast 92.2% | BT-549 breast 98.3% | MDA-MB-435 melanoma 108% | SW-620 colon 103% | HCT-116 colon 94.3% | HCC-2998 colon 100% | KM12 colon 105%

c1ccc(CCN2CCCCC2)nc1
inactive: NCI/ADR-RES ovarian 109% | T-47D breast 91.1% | BT-549 breast 99.8% | SW-620 colon 112% | MCF7 breast 96.5% | HCT-116 colon 99.9% | HCC-2998 colon 119% | KM12 colon 110%

C[C@]12CCc3sc(Nc4ccc(O)cc4)nc3C1=CC[C@@H]1[C@@H]2CC[C@]2(C)C(=O)CC[C@@H]12
inactive: NCI/ADR-RES ovarian 68.6% | T-47D breast 10.6% | BT-549 breast 45.6% | MDA-MB-435 melanoma 35.3% | HCC-2998 colon 97.7% | KM12 colon 46.7%
active: SW-620 colon -32.2% | HCT-116 colon -72.4%

Cc1ccc(N2CCN(CCC#N)CC2)cc1
inactive: NCI/ADR-RES ovarian 98.8% | T-47D breast 90.9% | BT-549 breast 79% | SW-620 colon 90.3% | MCF7 breast 73.8% | HCT-116 colon 95.7% | HCC-2998 colon 88% | KM12 colon 90%

CC[C@H](C)[C@H](NC(=O)c1cnccn1)C(=O)N(C)[C@H](C[C@@H](OC(C)=O)c1nc(C(=O)N[C@@H](Cc2ccccc2)C[C@H](C)C(=O)OC)cs1)C(C)C
inactive: NCI/ADR-RES ovarian 14.4% | T-47D breast 61.2% | SW-620 colon 23.6% | HCC-2998 colon 22.3%
active: BT-549 breast -7.25% | MDA-MB-435 melanoma -37.6% | HCT-116 colon -9.21% | KM12 colon 3.34%

CN1CCC2(CC1)C(C#N)C(=O)NC(=O)C2C#N (stereo not given)
inactive: NCI/ADR-RES ovarian 113% | T-47D breast 107% | BT-549 breast 103% | MDA-MB-435 melanoma 97.6% | SW-620 colon 108% | HCT-116 colon 93.3% | HCC-2998 colon 112% | KM12 colon 126%

C[C@]12CCc3sc(Nc4ccc(F)cc4F)nc3C1=CC[C@@H]1[C@@H]2CC[C@]2(C)C(=O)CC[C@@H]12
active: SW-620 colon 7.16% | HCT-116 colon -23.3%
inactive: NCI/ADR-RES ovarian 67.6% | T-47D breast 48.9% | BT-549 breast 59.6% | MDA-MB-435 melanoma 51.5% | HCC-2998 colon 71.6% | KM12 colon 57.1%
